# This is a sample that favours compounds with a hit; in the whole collection about 9.3% have one here.
# ELG1 repair inh – blocks ELG1-dependent DNA repair in HEK293T cells | HEK293T ELG1-luciferase reporter, luminescence, 16 h; DNA damage induced by 5-fluorouridine | Potency, µM (doses to about 46.1 µM), inactives show at the top dose activity change, negative = inhibition, most hits filed as inhibitors | 2.3% of 330,000 active; note: % is set by controls: 0 for no effect and ±100 for the full control effect; nearly all actives have a fitted effect of over 55% in size
#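 DMSO vehicle served as the neutral condition. Each well held 2,000 cells given 5-fluorouridine plus compound; after 16 hr at 37 °C/5% CO2, ONE-Glo was added and luciferase measured 30 min later.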
# SMN2 splice up – enhancers of SMN2 splice variant expression; 2.8% of 210,000 active; Potency, µM (series often up to 46.1 µM), for the others: at the highest dose activity change, positive = activation, hits mostly activators; HEK293 SMN2-luciferase splicing reporter, luminescence, 30-36 h; note: % of control where 0% means no effect; nearly all actives have a fitted effect of over 55% in size
#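 HEK293 cells carry an SMN2 minigene-luciferase reporter in which exon 7 inclusion puts luciferase in frame. Cells were seeded at 2000 cells/well, attached for 10-12 hours, then exposed to compounds for 30-36 hours at 37C before ONE-Glo luminescence.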
# FLuc modulator – inhibits or activates purified firefly luciferase, miR-21 counter-screen; AID 588342; Potency, µM (titrated, usually from 57.5 µM), without a hit: at the top dose activity change, negative = inhibition, most hits filed as inhibitors; P08659; purified FLuc, Km substrates, luminescence inhibition; 6.9% of 360,000 active;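 note: plate controls were vehicle for no effect and reference inhibitor for full effect; nearly all actives have a fitted effect of over 55% in size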
# Target sequence (P08659 whole entry, looked up): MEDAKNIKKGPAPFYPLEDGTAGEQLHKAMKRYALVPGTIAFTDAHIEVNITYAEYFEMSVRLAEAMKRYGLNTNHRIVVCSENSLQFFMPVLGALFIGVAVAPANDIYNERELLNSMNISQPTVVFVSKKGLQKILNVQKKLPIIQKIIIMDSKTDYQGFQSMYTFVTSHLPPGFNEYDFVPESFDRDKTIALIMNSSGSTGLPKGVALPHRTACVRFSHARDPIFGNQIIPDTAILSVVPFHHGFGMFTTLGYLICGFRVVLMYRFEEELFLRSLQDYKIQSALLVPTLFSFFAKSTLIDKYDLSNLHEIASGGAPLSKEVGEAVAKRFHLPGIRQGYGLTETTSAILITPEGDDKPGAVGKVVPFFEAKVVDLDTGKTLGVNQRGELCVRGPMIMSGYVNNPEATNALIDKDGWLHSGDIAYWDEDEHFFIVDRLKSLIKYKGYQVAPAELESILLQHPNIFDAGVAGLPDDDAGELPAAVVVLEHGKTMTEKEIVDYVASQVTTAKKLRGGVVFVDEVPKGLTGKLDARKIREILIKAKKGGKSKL
#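 Purified P. pyralis luciferase (10nM final) with 10uM D-luciferin and 10uM ATP (Km levels) in 50mM Tris acetate pH 7.5, 10mM Mg acetate, 0.01% Tween-20, 0.05% BSA; qHTS 6-point titration, ~60 µM downward; luminescence read.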
# NPC1 prom act – NPC1 promoter activation; Huh7 NPC1 promoter luciferase reporter, 24 h; Potency, µM (series often up to 9.22 µM), inactives show at the highest dose activation, most hits filed as activators; 2.4% of 320,000 active; note: % of control where 0% means no effect; nearly all actives have a fitted effect of over 60% in size
#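 Luminescence from an NPC1 promoter-driven luciferase reporter in stably transfected Huh7 cells was measured after 24 h compound treatment at 37 °C, followed by 10 min ambient incubation with luciferase detection reagent.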
# ELG1 genotoxic – genotoxicity induction in ELG1-luciferase HEK293T cells; 1.3% of 330,000 active; HEK293T ELG1-luciferase reporter, luminescence, 16 h; AID 504466; Potency, µM (series often up to 46 µM), without a hit: at the top dose activity change, positive = activation, actives largely listed as activators; note: % of control where 0% means no effect; nearly all actives have a fitted effect of over 60% in size
#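 HEK293T cells expressing luciferase-tagged ELG1 were exposed to compound or DMSO vehicle for 16 hr at 37 °C and 5% CO2. Luciferase activity was then measured with ONE-Glo after 30 min at room temperature.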
# Rab9 prom act – Rab9 promoter activation. Potency, µM (highest dose often 9.22 µM), inactives show at the highest dose activation, negative = inhibition, hits mostly activators. AID 485297. 2.8% of 320,000 active. Huh7 Rab9 promoter-luciferase reporter, luminescence, 24 h; note: % of control where 0% means no effect; nearly all actives have a fitted effect of over 60% in size
#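 Rab9 promoter-driven luciferase in stably transfected Huh7 cells; 1500 cells/well rested 2 h, exposed to compound in DMSO for 24 h at 37 °C, 5% CO2. Luminescence read 10 min after adding luciferase reagent at ambient temperature.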
# * marks the source's active call; other numbers are inactive results; ? = inconclusive; / = no result shown; [ ] = another dose, or the depositor's remark. Calls come from the whole dose curve; as a rule, active = well fitted curve in the direction sought with a large enough effect; inconclusive = small, poorly fitted or top-dose-only effect, or another doubt; inactive = no such curve, though single readings can be large; an effect the other way counts as inactive or inconclusive. Potency is the fitted concentration of half-maximal effect.
SMILES,ELG1 repair inh,SMN2 splice up,FLuc modulator,NPC1 prom act,ELG1 genotoxic,Rab9 prom act
Cc1cnc(NC(=O)c2ccc3ncsc3c2)s1,?,/,3µM*,1.3µM*,?,0.71µM*
CCOC(=O)C1CCCN(C(=O)c2cc(S(=O)(=O)N3CCCCC3)ccc2Cl)C1 (configuration not stated),-1%,/,-2%,-9%,-4%,-6%
O=C(C1CCN(S(=O)(=O)c2ccccc2F)CC1)N1CCc2ccccc21,?,/,-2%,-2%,-5%,-3%
O=C(NC1=NCCS1)c1ccc(Cl)c(S(=O)(=O)N2CCOCC2)c1,-7%,?,1%,1%,6%,0%
O=C(Nc1nc2ccccc2[nH]1)Nc1ccccc1F,?,/,1.1µM*,?,1.2µM*,?
CC1CCCC(C)N1C(=O)c1cc(-c2ccc(Cl)c(Cl)c2)on1 (configuration not stated),?,27%,12µM*,?,13%,?
COC(=O)c1ccc(NN=Nc2ccc(C)cc2)cc1,?,11µM*,6.7µM*,0.79µM*,?,1.1µM*
CCN(C(=O)COC(=O)c1ccc(C)c(S(=O)(=O)N2CCCCC2)c1)C1CCS(=O)(=O)C1 (configuration not stated),14%,/,-1%,-3%,5%,-3%
Cc1sc(NC(=O)C2C3CCC(O3)C2C(=O)O)nc1-c1ccc(CC(C)C)cc1 (configuration not stated),?,20%,15µM*,7%,?,20%
COc1ccc(-c2nn(-c3ccccc3)cc2/C=N/NC(=S)NC(C)C)cc1OC,12µM*,16%,-18%,-7%,-1%,0%
CN(C)S(=O)(=O)c1ccc(Cl)c(C(=O)Nc2ccc(S(=O)(=O)N3CCOCC3)cc2)c1,16µM*,/,-1%,0%,-8%,?
CCN(CC)c1ccc(S(=O)(=O)N2CCOCC2)cc1NC(=O)CSC(=S)N1CCCC1,?,/,-19%,-4%,-5%,0%
C(=C/c1ccccc1)/c1ccccc1,/,17%,/,/,/,/
COc1ccc(/C=C/C(=O)c2ccc(O)cc2)cc1COc1ccc(F)cc1,?,/,15µM*,-2%,-1%,2%
O=C(NCc1ccco1)c1cc(-c2ccco2)on1,?,1%,?,?,?,?
O=C(O)c1sc2cc(C(F)(F)F)cnc2c1-c1cccs1,-2%,6%,11µM*,2%,-8%,-10%
COc1ccc(NC(=S)NCc2cccs2)cc1,-9%,?,?,-1%,-1%,4%
O=C(CN1C(=O)NC2(CCCc3ccccc32)C1=O)N1CCc2ccccc2C1 (configuration not stated),1%,12%,2%,1%,2%,-3%
COc1cc(OC)c2cc(C(=O)N/N=C/c3ccccc3O)[nH]c2c1,-15%,/,-5%,-45%,?,-34%
COC(=O)c1cccc(NC(=O)c2cc3ccccc3o2)c1,?,/,2.1µM*,0.71µM*,16%,0.71µM*
COc1ccc(OC2CCN(S(=O)(=O)c3ccc(OC)cc3)CC2)cc1,15µM*,?,1%,-3%,-5%,-7%
Cc1cc(-c2ccccc2)n2nc(-c3ccc(Cl)cc3)cc2n1,/,/,-2%,/,/,/
N#Cc1c(NC(=S)NC(=O)c2ccccc2)sc2c1CCC2,?,-17%,-17%,19%,?,?
COc1ccc(CNC(=O)CCc2c(C)c3cc4c(C)c(C)oc4cc3oc2=O)cc1,/,3%,-7%,/,/,/
COc1ncc(C2=CC(=O)CC(C)(C)C2)cn1,27%,/,-1%,1%,0%,-8%
SMILES,ELG1 repair inh,SMN2 splice up,FLuc modulator,NPC1 prom act,ELG1 genotoxic,Rab9 prom act
O=C(CNC(=O)c1ccc(Cl)cc1Cl)OCC(=O)c1ccc2c(c1)OCCO2,?,-12%,17µM*,2%,-2%,10%
COc1ccc(/C=C2\SC(=S)N(N3CCOCC3)C2=O)c(OC)c1,10%,/,?,3%,9%,0%
O=c1c2ccccc2nnn1CSc1nnc2ccccn12,?,13µM*,15µM*,3.5µM*,18µM*,3.2µM*
O=C(Nc1ccc2ccccc2c1)c1cc(F)c(F)cc1Cl,?,/,3.4µM*,2µM*,?,?
O=c1[nH]c(=O)c2nc(-c3ccc(Cl)cc3)cnc2[nH]1,?,-5%,17µM*,-2%,12%,1%
COc1cc(CNC(=O)c2cnc(C)cn2)cc(OC)c1,-1%,/,-3%,6%,3%,-2%
CC1CCC(NC(=O)Nc2cccs2)CC1 (configuration not stated),?,18%,15µM*,3%,?,?
COc1ccccc1OCc1cc(C(=O)N2CCCC(OCc3cccnc3)C2)no1 (configuration not stated),?,/,13µM*,1.8µM*,8.2µM*,2.5µM*
C[C@H]1CN([C@@H](C)CO)C(=O)c2cccc(NC(=O)C3CC3)c2O[C@H]1CN(C)S(=O)(=O)c1cccs1,0%,/,/,/,-1%,/
O=C1CC(c2cc(-c3ccccc3)no2)C1,?,/,?,?,?,2.8µM*
O=C(Nc1ccc2c(c1)OCCO2)c1c(F)cccc1F,?,13µM*,6µM*,2.5µM*,3.3µM*,3.2µM*
Cc1ccccc1OCc1nc(-c2ccccc2)no1,?,32µM*,4.8µM*,4µM*,?,4µM*
CC(C)Cc1nc2oc3c(NCc4cccnc4)ncnc3c2c2c1CCC2,?,9%,-1%,-13%,2%,1%
O=C(Nc1ccc(N2CCN(c3ncccc3C(F)(F)F)CC2)nc1)c1cccs1,21µM*,/,?,-6%,-23%,-16%
Cc1ccc(-n2nnnc2SCn2nnc3ccccc3c2=O)cc1,?,5%,13µM*,?,16µM*,3.5µM*
